Rows were chosen to be rich in hits. Some 2.4% of all compounds tested hit in one or more screens of this group.
GLS inhibitor: inhibitors of human glutaminase (GLS). GLS enzymatic activity, qHTS titration. Potency, µM (titrated, usually from 45.5 µM), without a hit: at the highest dose activity change, negative = inhibition, hits mostly inhibitors. 410,000 compounds, 0.21% hits. AID 624170; also: potency is read from the fitted curve at half-maximal effect; % is scaled to controls: 0 for no effect and ±100 for the full control effect
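Compounds were pin-transferred onto hKGA, after which L-glutamine (1 mM solution) and a detection mix of glutamate oxidase, HRP and Amplex Red were added. Initial and 30 min RT fluorescence reads were collected.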
Pol eta inh-1: DNA polymerase eta (human) inhibition | Q9Y253 | recombinant Pol eta, fluorescent DNA replication assay | Potency, µM (doses to about 114 µM), for the others: at the highest dose activity change, negative = inhibition, usual class: inhibitors | 390,000 compounds, 1.2% hits; also: potency is read from the fitted curve at half-maximal effect; % is scaled to controls: 0 for no effect and ±100 for the full control effect
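Pol eta at 10 nM preincubated with compounds 15 min at room temperature; reaction started with fluorescent substrate (50 nM final) and read kinetically at 0 and 10 min.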
Pol beta inh-1: blocks human DNA polymerase beta activity | P06746 | Pol beta primer extension/strand displacement, fluorescence kinetic | Potency, µM (top dose mostly 114 µM), without a hit: at the top dose activity change, negative = inhibition, hits mostly inhibitors | 340,000 compounds, 1.3% hits; also: potency is read from the fitted curve at half-maximal effect; % is scaled to controls: 0 for no effect and ±100 for the full control effect
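Kinetic readout of DNA synthesis with strand displacement by Pol beta. Compound and 10 nM enzyme sit 15 min at room temperature; 50 nM substrate starts the reaction, read immediately and at 10 min.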
POLI inh: inhibitors of human DNA polymerase iota | Pol iota fluorescent replication assay, 10 min | Potency, µM (series often up to 115 µM), for inactives: top-dose activity, negative = inhibition, actives largely listed as inhibitors | 390,000 compounds, 1% hits; also: potency is read from the fitted curve at half-maximal effect
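Fluorescent replication assay read twice, at 0 min and 10 min after adding 50 nM (final) substrate. Enzyme (10 nM) and compounds were first incubated 15 min at room temperature; enzyme-free buffer wells were negative controls.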
APE1 inh-1: blocks human APE1 abasic DNA cleavage. P27695. recombinant APE1, TAMRA/BHQ-2 abasic DNA cleavage fluorescence. Potency, µM (titrated, usually from 65.8 µM), for the others: at the top dose activity change, negative = inhibition, usual class: inhibitors. 350,000 compounds, 0.35% hits;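 also: potency is read from the fitted curve at half-maximal effect; plate controls were vehicle for no effect and reference inhibitor for full effect; nearly all actives have a fitted effect of over 55% in size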
Target sequence (P27695 whole entry, looked up): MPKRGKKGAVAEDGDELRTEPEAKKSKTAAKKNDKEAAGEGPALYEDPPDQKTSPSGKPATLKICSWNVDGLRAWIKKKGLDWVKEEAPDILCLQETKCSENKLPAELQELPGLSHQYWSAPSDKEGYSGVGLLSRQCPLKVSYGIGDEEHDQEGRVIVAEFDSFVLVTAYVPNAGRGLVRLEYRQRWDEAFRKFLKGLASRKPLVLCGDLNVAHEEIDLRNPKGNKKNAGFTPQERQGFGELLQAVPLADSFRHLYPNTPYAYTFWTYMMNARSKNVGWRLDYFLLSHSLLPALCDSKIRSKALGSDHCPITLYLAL
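Step 1: APE1 (0.75 nM) with compound, 15 min RT. Step 2: add 50 nM fluorophore/quencher THF duplex. Step 3: three fluorescence reads 60 s apart (525/598 nm); read 3 minus read 1 = reaction progress.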
Pol kappa inh: DNA polymerase kappa (human) inhibition. purified Pol kappa, fluorescent DNA synthesis assay, 10 min. 400,000 compounds, 0.53% hits. Potency, µM (doses to about 107 µM), without a hit: at the top dose activity, negative = inhibition, usual class: inhibitors; also: potency is read from the fitted curve at half-maximal effect; % is scaled to controls: 0 for no effect and ±100 for the full control effect
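Here, compound and 10 nM enzyme are combined for 15 min at room temperature; adding 50 nM substrate (final) starts DNA synthesis, tracked by fluorescence at 0 and 10 min against buffer-only wells.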
APE1 dye cs: counter-screen for APE1 inhibitors: DNA dye displacement; shares compounds with APE1 inh-1; DNA fluorescent dye displacement counterscreen, fluorescence; Potency, µM (series often up to 28.5 µM), inactives show top-dose activity change, negative = inhibition, hits mostly inhibitors; 480 compounds, 7% hits;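 also: loss of thiazole orange fluorescence as the dye is displaced from duplex DNA; potency is read from the fitted curve at half-maximal effect; 0% = ThO with dsDNA and no compound and -100% = ThO without dsDNA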
EndoIV counter: counter-screen for APE1 inhibitors: inhibitors of E. coli endonuclease IV; E. coli Endo IV, fluorogenic AP-site DNA cleavage; 560 compounds, 4% hits; Potency, µM (highest dose often 27.1 µM), inactives show top-dose activity change, negative = inhibition, hits mostly inhibitors; shares compounds with APE1 inh-1;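 also: potency is read from the fitted curve at half-maximal effect; plate controls were uninhibited enzyme wells for no effect and no enzyme buffer wells for full effect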
APE1 inh-2: confirmation of inhibitors of human APE1 endonuclease; AID 2572; shares compounds with APE1 inh-1; 750 compounds, 44% hits; purified APE1, fluorogenic abasic-site DNA cleavage; Potency, µM (doses to about 57.1 µM), for inactives: at the highest dose activity change, negative = inhibition, most hits filed as inhibitors; also: potency is read from the fitted curve at half-maximal effect; % is scaled to controls: 0 for no effect and ±100 for the full control effect; nearly all actives have a fitted effect of over 30% in size
APE1 FP inh: APE1 (human) DNA binding inhibition, fluorescence polarization; 480 compounds, 7% hits; APE1 binding to TAMRA-labelled double-stranded DNA, fluorescence polarization displacement; AID 2573; Potency, µM (top dose mostly 28.5 µM), without a hit: top-dose activity, negative = inhibition, actives largely listed as inhibitors; shares compounds with APE1 inh-1; also: potency is read from the fitted curve at half-maximal effect; % is scaled to controls: 0 for no effect and ±100 for the full control effect
Pol beta inh-2: Human Pol beta inhibitor hit validation. shares compounds with Pol beta inh-1. Pol beta primer extension/strand displacement, fluorescence kinetic. Potency, µM, most hits filed as inhibitors. 250 compounds, 87% hits. AID 540280; calls by dose curve; also: potency is read from the fitted curve at half-maximal effect
Klenow inh: inhibits Klenow fragment polymerase in counter-screen | shares compounds with Pol beta inh-1 | Klenow exo- polymerase counter-screen, fluorescent DNA substrate | activity change, negative = inhibition, % at 57.1 µM | 250 tested, under 10 active | AID 540300
HIV RT inh: inhibits HIV-1 reverse transcriptase in counter-screen; HIV-1 RT polymerase activity, counter-screen; activity % (negative = inhibition, positive = activation), % at 57.1 µM; 250 tested, under 10 active; shares compounds with Pol beta inh-1; AID 540301
BAZ2B inh: confirmation of human BAZ2B bromodomain inhibitors. AlphaScreen BAZ2B / biotin-H3K14Ac peptide displacement. shares compounds with Pol kappa inh. Potency, µM, actives largely listed as inhibitors. 25 compounds, 100% hits; calls by dose curve
BAZ2B bead ctr: interferes with AlphaScreen signal in BAZ2B counterscreen; AID 588859; AlphaScreen biotin-His6 peptide bead counterscreen, signal decrease; Potency, µM (doses to about 57.1 µM), for the others: at the highest dose activity change, negative = inhibition, most hits filed as inhibitors; 25 tested, under 10 active; shares compounds with Pol kappa inh;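 active = clear concentration-dependent signal drop in the bead assay lacking the target, so a primary-screen artifact; inconclusive = weak, partial or single-dose response; inactive = no response, so a real primary hit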
TbPGK inh: TbPGK inhibition, hit validation; Potency, µM (doses to about 57.5 µM), for the others: at the highest dose activity change, negative = inhibition, usual class: inhibitors; TbPGK coupled GAPDH assay, Kinase-Glo luminescence; 500 compounds, 79% hits; shares compounds with Pol kappa inh; also: potency is read from the fitted curve at half-maximal effect; % is scaled to controls: 0 for no effect and ±100 for the full control effect; nearly all actives have a fitted effect of over 65% in size
Target sequence (P07378 whole entry, looked up): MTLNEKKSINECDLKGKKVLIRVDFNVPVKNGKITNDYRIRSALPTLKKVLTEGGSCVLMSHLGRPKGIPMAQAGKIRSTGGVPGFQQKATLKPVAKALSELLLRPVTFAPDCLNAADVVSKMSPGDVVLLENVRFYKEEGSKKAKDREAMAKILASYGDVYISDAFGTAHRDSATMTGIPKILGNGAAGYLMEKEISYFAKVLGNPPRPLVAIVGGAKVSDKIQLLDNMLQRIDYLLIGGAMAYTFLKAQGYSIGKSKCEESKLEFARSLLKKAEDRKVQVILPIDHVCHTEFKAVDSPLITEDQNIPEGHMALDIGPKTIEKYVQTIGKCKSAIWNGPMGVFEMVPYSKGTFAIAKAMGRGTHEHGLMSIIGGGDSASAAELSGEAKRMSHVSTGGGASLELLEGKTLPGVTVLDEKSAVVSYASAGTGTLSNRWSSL
Pol iota confirm: Confirm cherry-picked inhibitors of human polymerase iota; Pol iota primer extension, TAMRA/BHQ fluorescence; shares compounds with Pol kappa inh; 1,500 compounds, 77% hits; Potency, µM, actives largely listed as inhibitors; also: potency is read from the fitted curve at half-maximal effect
GALK inh confirm: galactokinase (human) inhibition, confirmation. shares compounds with Pol eta inh-1. purified GALK, Kinase-Glo ATP depletion luminescence. Potency, µM (doses to about 115 µM), for inactives: at the highest dose activity, negative = inhibition, hits mostly inhibitors. 150 compounds, 70% hits. AID 2015
GALK redox cs: redox cycling activity in phenol red-HRP assay; shares compounds with Pol eta inh-1; Phenol red-HRP H2O2 redox cycling, absorbance 600 nm; Potency, µM (top dose mostly 115 µM), inactives show top-dose activity change, negative = H2O2 signal, hits mostly inhibitors; 150 compounds, 40% hits; AID 2035
HEK293 tox: counter-screen for GALK inhibitors: HEK293 cell cytotoxicity | Potency, µM (series often up to 46.1 µM), for the others: top-dose activity change, negative = cytotoxicity, hits mostly inhibitors | 170 compounds, 10% hits | shares compounds with Pol eta inh-1 | HEK-293 viability, ATP luminescence (CellTiter-Glo), 24/48 h; also: potency is read from the fitted curve at half-maximal effect; % is scaled to controls: 0 for no effect and ±100 for the full control effect
Pol eta inh-2: Pol eta (human) inhibition, cherry-pick confirmation. shares compounds with Pol eta inh-1. Pol eta primer extension, TAMRA/BHQ fluorescence, 10 min. Potency, µM, actives largely listed as inhibitors. 2,600 compounds, 64% hits; also: potency is read from the fitted curve at half-maximal effect
The depositor's hits bear a star; u = inconclusive; x = not tested or not shown; [ ] = remark or other dose. Unless noted, calls follow the shape of the dose curve; as a rule, active = well fitted curve in the direction sought with a large enough effect; inconclusive = small, poorly fitted or top-dose-only effect, or another doubt; inactive = no such curve, though single readings can be large; an effect the other way counts as inactive or inconclusive.

SMILES | GLS inhibitor | Pol eta inh-1 | Pol beta inh-1 | POLI inh | APE1 inh-1 | Pol kappa inh | TbPGK inh | others
CCCCN1C(=O)/C(=C/C=C/c2ccco2)C(=O)NC1=S | -11.4% | 3.55µM* | 3.55µM* | 28.2µM* | 31.6µM* | 17.8µM* | 13µM* | APE1 dye cs=29.8%;EndoIV counter=52.8%;APE1 inh-2=14.1µM*;APE1 FP inh=65.3%;Pol iota confirm=23.8*;Pol eta inh-2=16.9*
CN(C)C(Cc1ccc(C#N)cc1)C(=O)c1ccccc1 (centres undefined) | -17.8% | -12.8% | 2.4% | 120.6% | -1.5% | -4.9% | x
CCCCCn1c(=O)c(C(=O)Nc2ccccc2)c(O)c2ccccc21 | -7.0% | -13.9% | -2.0% | -15.5% | -9.3% | -3.7% | x
O=C(OC1Cc2c(O)cc(O)cc2OC1c1cc(O)c(O)c(O)c1)c1cc(O)c(O)c(O)c1 (centres undefined) | x | x | x | x | 0.282µM* | 0.562µM* | x | EndoIV counter=8.8%[57.1 µM];APE1 inh-2=0.0891µM*;GALK inh confirm=9.43µM*;GALK redox cs=-9.8%;HEK293 tox=-6.9%
C=C(C)C(=O)Nc1cccc(C2=NOC3(C2)C[C@H](C(N)=O)N(C(=O)CC)C3)c1 (some centres undefined) | -3.1% | 11.2µM* | 3.55µM* | u | -10.4% | 79.4µM* | x | Pol beta inh-2=8.91*;Klenow inh=-16.7;HIV RT inh=1.0;BAZ2B inh=7.08*;BAZ2B bead ctr=-2.9%
C=CCN1C(=O)NC(=O)/C(=C/c2cccn2C)C1=O | 5.0% | 0.2% | 2.4% | u | -0.3% | -9.3% | x
CCC(C)C1NC(=O)C2CCCN2C(=O)C(CC(C)C)OC(=O)CCNC(=O)C(C)N(C)C(=O)C(C(C)C)N(C)C1=O (centres undefined) | 0.8% | -2.6% | x | 12.8% | x | -7.9% | x
CCN(CC)P(=O)(NC(=O)C(Cl)(Cl)Cl)N(CC)CC.[Cl-].[Cl-].[Cl-].[Nd+3] | -20.9% | u | u | u | u | 79.4µM* | u
COc1ccc2oc3c(c2c1)NC(=O)CN=C3c1ccccc1 | -6.5% | -4.3% | 32.2% | 15.2% | 12.9% | 10.4% | x
Cc1ccsc1C(=O)C1CCCN(Cc2cccn2-c2ccccn2)C1 (centres undefined) | -10.9% | -9.1% | 26.1% | 2.7% | -4.7% | -5.3% | x
CN1C(=O)NC(=O)/C(=C\c2ccc([N+](=O)[O-])o2)C1=O | 7.08µM* | 2.24µM* | 100µM* | 2.51µM* | u | 14.1µM* | 1.83µM*
COc1ccc(CN2C(=O)NC(=O)/C(=C/c3ccoc3)C2=O)cc1 | -22.4% | 20µM* | 10µM* | 10µM* | 8.91µM* | 20µM* | 4.61µM* | APE1 dye cs=0.3%;EndoIV counter=-8.9%;APE1 inh-2=3.98µM*;APE1 FP inh=u;Pol iota confirm=18.9*;Pol eta inh-2=26.9*
COc1ccc(CN2C(=O)NC(=O)/C(=C/c3cc(OC)c(OC)c(OC)c3)C2=O)cc1 | 9.5% | 0.7% | -2.0% | 21.2% | 1.8% | -7.2% | x
CCN(CC)C(=O)c1ccc2c(c1)C1C=CCC1C(C(=O)O)N2 (centres undefined) | 7.08µM* | 3.98µM* | 35.5µM* | 12.6µM* | 15.3% | u | u

Screening data (PubChem BioAssay)
